In the library only some 10% were active in any assay of this set; here they are far more common.
LMNA splice mod = modulators of lamin A splicing | HeLa LMNA splicing GFP/RFP minigene ratio, 48 h | Potency, µM (series often up to 46.1 µM), inactives show top-dose ratio change, negative = inhibition, most hits filed as inhibitors | 200,000 tested, 0.01% active | AID 1487; active = well fitted inhibition curve with a large enough effect in the signal ratio, with a control signal flat, not every such curve was filed as active; inconclusive = small, poorly fitted or top-dose-only effect, or effect the other way, or a change in a side signal; the % refers to the signal ratio; also: potency is read from the fitted curve at half-maximal effect
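S3 HeLa cells stably expressing lamin A-EGFP splicing minigene plus DsRed2, 600 cells/well, 48 h compound exposure at 37C. Laser-scanning cytometry; analysed as GFP (500-530 nm)/RFP (575-640 nm) total intensity ratio; 0.5% DMSO vehicle.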
HPGD inh = HPGD (human) dehydrogenase inhibition | P15428 | purified HPGD, NADH fluorescence kinetic, PGE2 substrate | Potency, µM, for inactives: at the top dose activity change, negative = inhibition, most hits filed as inhibitors | 150,000 tested, 4.3% active | AID 894; also: potency is read from the fitted curve at half-maximal effect
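NADH formation kinetics: reaction with 30 uM PGE2 and 1 mM NAD+ (final), 20 nM enzyme, Tris-HCl pH 8 with Tween 20, after 15 min compound preincubation at room temperature. Fluorescence change, last versus first of five reads.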
IMPase cell inh = cell-permeable inhibitors of inositol monophosphatase (IMPase); inhibition (IP1 accumulation), % at 46.1 µM; AID 901; P97697; 120,000 tested, under 10 active; CHO-M1 cells, IP1 accumulation, HTRF TR-FRET ratio; active = well fitted curve in the direction sought with a large enough effect in the signal ratio, not every such curve was filed as active; inconclusive = small, poorly fitted or top-dose-only effect, or a change in a side signal; inactive = no such curve, though single readings can be large or run the other way; the % refers to the signal ratio;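 also: cells stimulated with carbachol in lithium chloride buffer; plate controls were DMSO basal wells for no effect and reference inhibitor wells for full effect; higher means more IMPase inhibition seen as more IP1 and lower FRET ratio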
Target sequence (P97697 whole entry, looked up): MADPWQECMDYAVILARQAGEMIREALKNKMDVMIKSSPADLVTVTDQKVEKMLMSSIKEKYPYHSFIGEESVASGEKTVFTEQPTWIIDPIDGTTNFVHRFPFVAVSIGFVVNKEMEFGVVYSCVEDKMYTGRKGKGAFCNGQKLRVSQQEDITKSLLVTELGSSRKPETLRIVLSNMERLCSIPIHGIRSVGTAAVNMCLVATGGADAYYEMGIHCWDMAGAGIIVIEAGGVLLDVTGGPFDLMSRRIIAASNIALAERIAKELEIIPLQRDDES
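Measured: the HTRF emission ratio (665/620 nm) plus the 620 nm donor channel, each fitted to the Hill equation to give AC50. Cells were CHO-M1 given compounds up to 46 uM and a 30 min carbachol stimulation at 37C.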
KinaseGlo FLuc = counter-screen: inhibitors of Kinase-Glo firefly luciferase. Kinase-Glo luciferase, ATP luminescence, 8 min. Potency, µM (series often up to 38.3 µM), for the others: at the highest dose activity change, negative = inhibition, most hits filed as inhibitors. 200,000 tested, 0.28% active; active = well fitted inhibition curve with a large enough effect; inconclusive = small, poorly fitted or top-dose-only effect; also: potency is read from the fitted curve at half-maximal effect; nearly all actives have a fitted effect of over 60% in size
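Inhibition of Kinase-Glo luciferase light generation was assessed at 10 uM ATP in pH 7.2 imidazole buffer, with luminescence measured after eight minutes at ambient temperature.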
ALDH1A1 block = inhibitors of human aldehyde dehydrogenase 1A1 | 220,000 tested, 7.3% active | Purified ALDH1A1, NADH fluorescence, propionaldehyde substrate | Potency, µM (titrated, usually from 75.3 µM), for the others: at the highest dose activity, negative = inhibition, most hits filed as inhibitors;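 also: potency is read from the fitted curve at half-maximal effect; plate controls were no enzyme wells and a reference inhibitor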
Target sequence (P00352 whole entry, looked up): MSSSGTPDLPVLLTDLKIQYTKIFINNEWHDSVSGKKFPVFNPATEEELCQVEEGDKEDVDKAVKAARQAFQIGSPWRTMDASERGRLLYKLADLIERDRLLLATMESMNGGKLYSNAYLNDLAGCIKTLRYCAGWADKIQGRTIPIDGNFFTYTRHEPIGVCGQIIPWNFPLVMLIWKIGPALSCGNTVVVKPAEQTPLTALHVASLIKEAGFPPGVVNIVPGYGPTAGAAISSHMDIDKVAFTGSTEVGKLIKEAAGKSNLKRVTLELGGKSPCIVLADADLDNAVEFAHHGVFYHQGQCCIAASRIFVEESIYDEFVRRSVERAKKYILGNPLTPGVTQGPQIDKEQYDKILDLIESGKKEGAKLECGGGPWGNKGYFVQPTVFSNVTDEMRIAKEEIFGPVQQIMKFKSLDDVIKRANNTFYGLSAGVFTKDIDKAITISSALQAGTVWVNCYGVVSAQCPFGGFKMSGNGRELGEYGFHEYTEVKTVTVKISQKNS
PNC assembly inh = blocks assembly of the perinucleolar compartment; AID 2417; activity change (PNC), negative = inhibition, % at 10 µM; 140,000 tested, 3.1% active; PC3M PTB-GFP, PNC prevalence imaging, 16 h; stronger effect = lower value;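 active = readout at or below -70, meaning at least 70% loss of cells showing the perinucleolar compartment, a nuclear body marking cancer cells; inconclusive = readout between -30 and a set limit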;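 also: plate controls were DMSO wells for no effect and camptothecin positive control wells for full effect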
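PC3M cells stably expressing PTB-GFP, 750–1000 cells/well, treated 16 h at 37 °C with compound (23 nl of library stock), in duplicate. After paraformaldehyde fixation and Hoechst stain, imaged at 20x; PNC prevalence scored by image analysis.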
An asterisk follows results filed as active; ? = inconclusive; . = not tested or not shown; [ ] = dose if it differs, or a comment. Unless noted, calls follow the shape of the dose curve; as a rule, active = well fitted inhibition curve with a large enough effect (not every such curve was filed as active); inconclusive = small, poorly fitted or top-dose-only effect, or another doubt; inactive = no such curve, though single readings can be large or run the other way. Unless noted, % is scaled to controls: 0 for no effect and ±100 for the full control effect.

SMILES	LMNA splice mod	HPGD inh	IMPase cell inh	KinaseGlo FLuc	ALDH1A1 block	PNC assembly inh
CC1CCN(C(=O)c2ccc(COc3ccccc3Cl)o2)CC1	-1.5%	15.8µM*	4.5	-3.2%	?	42.2
CS(=O)(=O)Nc1cccc(-c2cncnc2NCc2cccs2)c1	-6.4%	-20.1%	.	-1.5%	10.4%	.
COc1ccc(S(=O)(=O)N2CCOCC2)cc1NC(=O)COC(=O)c1ccc(C)s1	.	.	.	0.0%	?	.
CCOC(=O)CCCCNCc1ccccc1	-7.3%	-8.7%	-7.0	-2.2%	14.0%	-100.0*
CC1(C)OC(=O)C(=CNc2ncccn2)C(=O)O1	7.4%	-7.1%	5.5	0.6%	?	23.9
COc1cc(C2NC(=S)NC(c3ccccc3)=C2C(C)=O)cc(Br)c1OCC(N)=O (centres undefined)	-16.5%[46 µM]	.	.	1.3%	14.1µM*	.
c1ccc(-c2noc(CSc3nnc(Cc4cccs4)n3-c3ccccc3)n2)cc1	?	-1.1%	2.8	1.6%	?	8.0
CCC1=C2CC[C@H]3C(=O)N(CC)C(=O)[C@H]3[C@H]2[C@@]2(C)C(=O)N(CC(=O)OC)C(=O)N2C1=O	.	-12.0%	.	-16.9%	17.8µM*	.
Cc1cc(C2=NNC(=NC3CC3)SC2)c(C)n1-c1c(C)n(C)n(-c2ccccc2)c1=O	-4.0%	-18.6%	.	2.0%	25.1µM*	11.2
O=C(O)C1CCCCC1C(=O)Nc1ccccc1F (centres undefined)	14.1%	-4.8%	-2.1	2.2%	20µM*	3.5
COC(=O)CCC(=O)OC1(C)C(=O)C2=CN(Cc3ccccc3)C(c3ccc(OC)cc3)=CC2=C(Br)C1=O (centres undefined)	-5.1%[9.22 µM]	-3.1%	.	-1.4%[7.66 µM]	-14.5%[13.5 µM]	.
CCc1ccc2nc(N(CCN(CC)CC)C(=O)c3ccco3)sc2c1	6.0%[46 µM]	.	.	.	.	.
CCOc1ccc(-c2nn(-c3ccccc3)cc2/C=C2\SC(N)=NC2=O)cc1C	3.0%	15.8µM*	-21.4	0.7%	2.6%	-21.7
C/C=C(\C)CN1CCN(c2cccc(C)c2C)CC1	0.1%	?	10.3	2.2%	0.9%	30.0
CC(C)(C)SCCNC(=O)c1ccc(Cl)c([N+](=O)[O-])c1	-4.7%	28.2µM*	.	-4.8%	?	56.6
CN(Cc1ccco1)c1nc(-c2cccnc2)nc2ccccc12	?	.	.	.	31.6µM*	.
Cc1cccc(CNc2ccnc(-c3ccccc3Cl)n2)c1	?	.	.	.	-1.4%	.
Cc1ccc2nc(-c3ccccn3)oc2c1	5.9%	?	-13.7	12.6µM*	?	56.6
O=c1c(Cc2ccc(Cl)cc2)c(O)ccn1Cc1ccccc1	?	-6.3%	-11.0[1.84 µM]	1.7%	-6.6%	?
CC(C)COC(=O)/C(C#N)=C/c1c[nH]c2ccccc12	-0.6%	-6.8%	4.1	0.1%	?	?
CCSc1ccccc1C(=O)NCc1ccc2c(c1)OCO2	10.0%	1.41µM*	3.8	-5.8%	?	?
CCCCNC(=O)CSc1nc2ccccc2n1S(=O)(=O)c1ccc(Br)cc1	6.3%	2.51µM*	.	3.2%	10.1%	-2.4
CCOC(=O)c1cc(-c2csc(Nc3c(C)cc(C)cc3C)n2)on1	.	.	.	.	14.1µM*	.
COc1cccc(-c2cc(C(=O)NC3CCCC3)no2)c1	-9.6%	15.8µM*	15.1	2.6%	?	-2.0
C#CCCOC(=O)N1C2=NC(C(=O)OC)=C(C(=O)OC)[C@@H]3N(CC#CC)c4ccccc4[C@]23C[C@H]1C(=O)OC	6.4%[9.22 µM]	-3.9%	.	-6.4%[7.66 µM]	6.6%[13.5 µM]	.
SMILES	LMNA splice mod	HPGD inh	IMPase cell inh	KinaseGlo FLuc	ALDH1A1 block	PNC assembly inh
CC(c1ccc(C(C)(C)C)cc1)S(=O)CC(O)CO (centres undefined)	?	-3.5%	.	4.8%	3.9%	-111.7*
N#Cc1ccc(NC(=O)COC(=O)C2Cc3ccccc3CN2C(=O)c2ccccc2)cc1 (centres undefined)	?	-11.6%	.	-1.9%	5.0%	-97.8*
C[C@@]12CCC(=O)C=C1CC[C@@H]1[C@@H]2[C@H](O)C[C@]2(C)[C@@H]1CC[C@]2(O)C(=O)CO	13.5%	-1.0%	.	-0.3%[17.1 µM]	-2.1%[20.9 µM]	.
CCc1cccc(C)c1NC(=O)Cn1ccn(Cc2ccc(Cl)cc2)c(=O)c1=O	3.5%[46 µM]	.	.	.	.	.
CC1=Nc2ccccc2N=C(NC(=O)CN2CCN(c3ccccc3)CC2)C1c1ccccc1 (centres undefined)	.	.	.	.	0.891µM*	.
CC1CCC(NC(=O)Nc2cccs2)CC1 (centres undefined)	11.4%	?	3.5	0.1%	?	38.9
COc1cccc2c1ncc1c(-c3ccc(C)cc3)nn(-c3ccc(F)cc3)c12	13.5%[46 µM]	.	.	.	.	.
CC1CN(C(=O)c2ccc3c(c2)OCO3)CC(C)O1 (centres undefined)	-2.5%	25.1µM*	-2.9	-5.2%	13.3%	?
COc1ccc(NC(=O)C(=O)NCC(c2cccnc2)N2CCc3ccccc3C2)cc1 (centres undefined)	14.1µM*	.	.	.	.	.
COc1ccc(OC)c(-n2c(C)cc(C=O)c2C)c1	-2.7%[46 µM]	.	.	1.0%	5.62µM*	.
O=C(COc1ccc(Cl)cc1)NCC(c1ccco1)S(=O)(=O)c1ccc(F)cc1 (centres undefined)	2.8%[46 µM]	.	.	.	.	.
CC(C)CN1CC[C@@]2(CCCN(S(=O)(=O)c3ccccc3)C2)C1	.	-1.2%	.	-1.2%	-3.7%	.
COc1ccc(CNC(=O)CN2C(=O)CC(c3ccc(C)c(C)c3)=Nc3ccccc32)cc1	6.3%[46 µM]	.	.	.	.	.
O=C(NCc1ccc2c(c1)OCO2)c1cccs1	0.9%	28.2µM*	1.9	-1.7%	8.6%	-25.9
Cn1c(SCC(=O)NCc2ccco2)nnc1-c1ccccc1	-1.2%	-5.9%	0.2	0.0%	-1.0%	31.4
COc1cccc(NC(=O)C2CC(=O)N(c3ccc(Br)cc3)C2)c1 (centres undefined)	.	.	1.5	.	.	.
COc1ccc(-c2noc(CCC(N)=O)n2)cc1OC	1.5%	-3.3%	1.6	5.1%	12.1%	-112.8*
CN(C)c1ccc(NC(=O)C2(c3cccs3)CCOCC2)cc1	-0.6%[46 µM]	.	.	.	.	.
COc1cc(Cl)c(NC(=O)CCS(=O)(=O)c2cc3c(cc2Cl)NC(=O)CO3)c(OC)c1	8.6%[46 µM]	.	.	.	.	.
